Targets with a hit are over-represented here; the source holds about 7,900 in all. About 0.6% of all pairs of compound and target were hits.

Sequence of UniProt Q8N1A6 (Q8N1A6 whole entry, looked up): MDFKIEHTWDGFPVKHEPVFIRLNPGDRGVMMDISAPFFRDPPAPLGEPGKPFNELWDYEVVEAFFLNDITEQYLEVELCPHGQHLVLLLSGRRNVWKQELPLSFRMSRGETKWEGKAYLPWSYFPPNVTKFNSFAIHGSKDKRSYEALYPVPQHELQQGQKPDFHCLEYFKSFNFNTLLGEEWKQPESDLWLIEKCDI
Sequence of UniProt P48730 (P48730 whole entry, looked up): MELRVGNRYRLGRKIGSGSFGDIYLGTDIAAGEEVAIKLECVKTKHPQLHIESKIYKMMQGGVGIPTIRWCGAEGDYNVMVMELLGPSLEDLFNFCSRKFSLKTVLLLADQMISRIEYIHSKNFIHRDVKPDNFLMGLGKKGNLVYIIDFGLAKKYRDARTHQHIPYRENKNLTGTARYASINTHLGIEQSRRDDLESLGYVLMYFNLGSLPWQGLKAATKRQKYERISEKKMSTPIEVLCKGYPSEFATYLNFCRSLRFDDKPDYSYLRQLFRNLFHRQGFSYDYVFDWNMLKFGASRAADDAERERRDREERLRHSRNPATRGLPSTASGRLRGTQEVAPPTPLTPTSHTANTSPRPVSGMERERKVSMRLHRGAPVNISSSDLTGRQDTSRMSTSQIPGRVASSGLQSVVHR
Sequence of UniProt P09497 (P09497 whole entry, looked up): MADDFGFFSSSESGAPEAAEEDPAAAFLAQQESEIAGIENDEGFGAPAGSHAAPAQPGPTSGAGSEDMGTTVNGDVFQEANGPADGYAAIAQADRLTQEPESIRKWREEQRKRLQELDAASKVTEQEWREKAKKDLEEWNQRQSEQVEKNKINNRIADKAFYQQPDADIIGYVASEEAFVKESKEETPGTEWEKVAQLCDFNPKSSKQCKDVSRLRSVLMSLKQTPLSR
Sequence of UniProt Q96RR4 (Q96RR4 whole entry, looked up): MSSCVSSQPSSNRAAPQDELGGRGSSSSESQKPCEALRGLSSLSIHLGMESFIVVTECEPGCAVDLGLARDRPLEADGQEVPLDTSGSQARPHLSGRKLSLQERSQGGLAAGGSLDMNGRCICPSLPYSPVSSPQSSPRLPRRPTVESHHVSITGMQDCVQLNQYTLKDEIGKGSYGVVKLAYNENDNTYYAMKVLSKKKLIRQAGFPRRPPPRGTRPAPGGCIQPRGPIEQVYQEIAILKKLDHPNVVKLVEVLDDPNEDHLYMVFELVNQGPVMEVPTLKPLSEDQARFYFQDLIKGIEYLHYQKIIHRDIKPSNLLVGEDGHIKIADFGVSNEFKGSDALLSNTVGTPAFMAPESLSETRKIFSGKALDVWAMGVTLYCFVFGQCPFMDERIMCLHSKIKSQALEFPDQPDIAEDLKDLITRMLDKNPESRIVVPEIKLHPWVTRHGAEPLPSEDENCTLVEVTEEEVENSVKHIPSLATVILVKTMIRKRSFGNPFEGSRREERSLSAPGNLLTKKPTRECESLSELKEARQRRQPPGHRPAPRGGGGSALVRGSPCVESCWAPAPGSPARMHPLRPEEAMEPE
Sequence of UniProt P21127 (P21127 whole entry, looked up): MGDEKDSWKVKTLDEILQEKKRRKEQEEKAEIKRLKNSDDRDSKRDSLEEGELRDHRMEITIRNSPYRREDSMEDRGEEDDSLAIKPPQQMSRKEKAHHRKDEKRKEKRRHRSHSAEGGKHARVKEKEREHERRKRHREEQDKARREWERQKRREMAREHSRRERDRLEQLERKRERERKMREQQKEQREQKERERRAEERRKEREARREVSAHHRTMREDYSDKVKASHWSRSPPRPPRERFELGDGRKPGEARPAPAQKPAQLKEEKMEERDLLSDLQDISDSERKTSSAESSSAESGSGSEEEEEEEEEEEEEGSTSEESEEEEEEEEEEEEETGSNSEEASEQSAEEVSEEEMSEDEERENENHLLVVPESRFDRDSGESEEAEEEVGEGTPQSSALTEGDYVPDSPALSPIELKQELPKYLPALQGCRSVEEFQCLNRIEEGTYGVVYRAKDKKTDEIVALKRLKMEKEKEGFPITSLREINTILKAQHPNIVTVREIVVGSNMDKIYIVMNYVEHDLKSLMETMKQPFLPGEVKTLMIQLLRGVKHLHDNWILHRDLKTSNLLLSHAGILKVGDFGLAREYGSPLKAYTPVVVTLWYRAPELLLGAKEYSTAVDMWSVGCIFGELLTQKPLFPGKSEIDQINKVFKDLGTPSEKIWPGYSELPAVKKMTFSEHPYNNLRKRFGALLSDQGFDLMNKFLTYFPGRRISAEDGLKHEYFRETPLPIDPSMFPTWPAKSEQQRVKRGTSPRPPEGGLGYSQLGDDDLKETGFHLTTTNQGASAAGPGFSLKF
Sequence of UniProt P42575 (P42575 whole entry, looked up): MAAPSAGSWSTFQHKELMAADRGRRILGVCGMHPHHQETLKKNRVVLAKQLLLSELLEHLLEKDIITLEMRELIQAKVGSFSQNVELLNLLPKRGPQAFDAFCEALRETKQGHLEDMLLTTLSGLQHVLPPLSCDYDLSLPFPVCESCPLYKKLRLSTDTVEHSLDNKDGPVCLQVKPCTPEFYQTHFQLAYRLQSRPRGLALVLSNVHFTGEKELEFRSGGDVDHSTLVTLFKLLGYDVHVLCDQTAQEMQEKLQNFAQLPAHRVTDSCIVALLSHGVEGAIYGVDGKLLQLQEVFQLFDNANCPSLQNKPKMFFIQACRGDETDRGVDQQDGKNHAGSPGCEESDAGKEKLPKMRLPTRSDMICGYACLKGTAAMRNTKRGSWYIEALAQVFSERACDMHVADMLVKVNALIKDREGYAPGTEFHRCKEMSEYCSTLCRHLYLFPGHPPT
Sequence of UniProt P10606 (P10606 whole entry, looked up): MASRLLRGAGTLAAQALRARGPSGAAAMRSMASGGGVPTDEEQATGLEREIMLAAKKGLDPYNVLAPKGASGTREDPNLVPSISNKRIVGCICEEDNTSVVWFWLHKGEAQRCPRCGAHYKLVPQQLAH
Sequence of UniProt O95319 (O95319 whole entry, looked up): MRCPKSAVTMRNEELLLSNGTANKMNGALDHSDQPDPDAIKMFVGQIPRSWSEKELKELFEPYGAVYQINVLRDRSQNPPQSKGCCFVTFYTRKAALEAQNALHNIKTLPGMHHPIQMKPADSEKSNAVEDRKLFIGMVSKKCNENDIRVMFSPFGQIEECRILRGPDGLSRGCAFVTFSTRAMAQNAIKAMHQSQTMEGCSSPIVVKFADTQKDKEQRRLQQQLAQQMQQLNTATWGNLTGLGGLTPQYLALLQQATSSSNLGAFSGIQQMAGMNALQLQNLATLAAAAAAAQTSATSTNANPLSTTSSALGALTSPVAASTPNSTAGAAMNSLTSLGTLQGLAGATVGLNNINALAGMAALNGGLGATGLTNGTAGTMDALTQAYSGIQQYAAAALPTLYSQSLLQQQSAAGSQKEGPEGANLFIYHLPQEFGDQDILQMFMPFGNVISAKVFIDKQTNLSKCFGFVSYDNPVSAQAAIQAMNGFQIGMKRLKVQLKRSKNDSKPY
Sequence of UniProt Q13137 (Q13137 whole entry, looked up): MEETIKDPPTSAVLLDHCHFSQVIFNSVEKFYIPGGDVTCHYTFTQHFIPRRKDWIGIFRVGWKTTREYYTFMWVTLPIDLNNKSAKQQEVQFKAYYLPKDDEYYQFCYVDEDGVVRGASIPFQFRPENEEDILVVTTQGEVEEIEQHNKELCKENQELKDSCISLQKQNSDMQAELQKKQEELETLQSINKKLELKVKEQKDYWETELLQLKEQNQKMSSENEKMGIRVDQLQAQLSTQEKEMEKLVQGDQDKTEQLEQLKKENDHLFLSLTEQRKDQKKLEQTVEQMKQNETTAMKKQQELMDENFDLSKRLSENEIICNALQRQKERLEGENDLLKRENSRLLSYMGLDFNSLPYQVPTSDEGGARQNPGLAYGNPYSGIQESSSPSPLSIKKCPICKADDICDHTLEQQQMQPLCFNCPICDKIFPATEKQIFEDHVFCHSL
Sequence of UniProt Q00535 (Q00535 whole entry, looked up): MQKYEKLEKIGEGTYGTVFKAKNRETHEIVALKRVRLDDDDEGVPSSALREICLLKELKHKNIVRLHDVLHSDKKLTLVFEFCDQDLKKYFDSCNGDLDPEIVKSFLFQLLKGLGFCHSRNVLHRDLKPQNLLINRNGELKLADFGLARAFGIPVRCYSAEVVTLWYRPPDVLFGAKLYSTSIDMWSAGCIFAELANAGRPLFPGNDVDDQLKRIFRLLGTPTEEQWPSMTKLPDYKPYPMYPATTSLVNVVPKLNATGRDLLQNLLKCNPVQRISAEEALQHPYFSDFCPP
Sequence of UniProt Q13901 (Q13901 whole entry, looked up): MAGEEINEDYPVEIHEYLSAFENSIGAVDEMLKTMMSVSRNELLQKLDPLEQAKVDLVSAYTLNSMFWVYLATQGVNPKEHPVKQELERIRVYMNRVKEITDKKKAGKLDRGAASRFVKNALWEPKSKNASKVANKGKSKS
Sequence of UniProt Q14677 (Q14677 whole entry, looked up): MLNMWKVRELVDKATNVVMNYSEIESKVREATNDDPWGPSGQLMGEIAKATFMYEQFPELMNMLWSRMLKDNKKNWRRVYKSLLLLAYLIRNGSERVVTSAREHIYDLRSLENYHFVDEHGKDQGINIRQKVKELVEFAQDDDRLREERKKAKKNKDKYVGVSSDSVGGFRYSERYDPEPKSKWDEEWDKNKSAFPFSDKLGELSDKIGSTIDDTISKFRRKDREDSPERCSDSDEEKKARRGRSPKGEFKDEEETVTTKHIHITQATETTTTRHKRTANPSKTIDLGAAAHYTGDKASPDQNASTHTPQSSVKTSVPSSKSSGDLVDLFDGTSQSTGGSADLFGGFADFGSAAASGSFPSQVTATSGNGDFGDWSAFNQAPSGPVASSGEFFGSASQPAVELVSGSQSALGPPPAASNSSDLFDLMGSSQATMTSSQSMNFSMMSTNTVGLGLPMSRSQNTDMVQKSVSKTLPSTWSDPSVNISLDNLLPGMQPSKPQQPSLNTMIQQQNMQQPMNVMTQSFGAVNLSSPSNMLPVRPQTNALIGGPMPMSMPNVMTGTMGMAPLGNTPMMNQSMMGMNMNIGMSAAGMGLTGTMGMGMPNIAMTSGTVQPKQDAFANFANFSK

Compound in the assay: CC1=C(C=C(C=C1)NC(=O)C2=CC(=CC=C2)C(C)(C)C#N)NC3=CC4=C(C=C3)N=CN(C4=O)C
Description: log2 fold change, soluble protein after heating vs DMSO (PISA); higher = thermal stabilisation; K562 cells, 10 uM, 30 min; active = over 0.2 and 3.5 SD of the protein, either way, in both replicates (recomputed). In outline: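 K562 cells at 2×10^6 cells/mL were exposed to 10 μM compound for 30 min, then aliquots were heated for 3 min across 48°C-58°C, pooled, and extracted in PBS containing 0.5% NP-40 at 4°C. The supernatant after 21,000xg for 90 min was taken as soluble protein and measured by TMTpro 16plex LC-MS/MS with channel sums equalised. Thermal stability is reported relative to control samples, with values from duplicates. Fold changes are given on a log2 scale.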
Take C1D (UniProt Q13901): the log2 fold change was 0.058 (inactive).

With COX5B (UniProt P10606), the log2 fold change was -0.038 (inactive). Then CLTB (UniProt P09497), with -0.003 (inactive); and CHD3 isoform 3 (UniProt Q12873), with 0.03 (inactive); and CELF2 isoform 3 (UniProt O95319), with 0.075 (inactive). To CSNK1D (UniProt P48730) belongs -0.001 (inactive); to CDK5 (UniProt Q00535), -0.053 (inactive); to CASP2 (UniProt P42575), 0.025 (inactive). For CLINT1 isoform 3 (UniProt Q14677), the log2 fold change was -0.082 (inactive). On to CAMKK2 (UniProt Q96RR4), for which the log2 fold change is 0.022 (inactive).

Turning to CDK11B (UniProt P21127), the log2 fold change was -0.079 (inactive).

Regarding C4orf33 (UniProt Q8N1A6), the log2 fold change is -0.101 (inactive). CALCOCO2 isoform 4 (UniProt Q13137): the log2 fold change is -0.005 (inactive).

The values are drawn from the supplement of paper PMC10849652.
